An excerpt weighted towards active compounds, which were near 3% of everything screened.
SARS PLP yeast = qHTS of Yeast-based Assay for SARS-CoV PLP | hit rate 0.19% among 330,000 | S. cerevisiae expressing SARS-CoV PLpro, growth rescue | Potency, µM (highest dose often 32.9 µM), for inactives: at the top dose activity, positive = growth rescue, actives largely listed as activators; calls by dose curve; further: 0% is about no effect; nearly all actives have a fitted effect of over 55% in size
Sm TGR inh = qHTS Assay for the Inhibitors of Schistosoma Mansoni Peroxiredoxins; Potency, µM (highest dose often 114 µM), without a hit: top-dose activity change, negative = inhibition, most hits filed as inhibitors; purified TGR, DTNB reduction, TNB absorbance 405 nm; hit rate 3% among 360,000; AID 485364, 2010; Schistosoma mansoni thioredoxin glutathione reductase (TGR), Q962Y6; active means well fitted inhibition curve with a large enough effect; inconclusive means small, poorly fitted or top-dose-only effect; inactive means no such curve, though single readings can be large or run the other way; further: on the % scale 0 is the no-effect control and ±100 the full control effect; nearly all actives have a fitted effect of over 60% in size
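First, TGR (20 nM dispensed) and NADPH were mixed with compound. Second, a 15 min room-temperature incubation followed. Third, further NADPH and then DTNB were added to start the reaction. Finally, TNB absorbance was monitored kinetically.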
* hit, by the source's call. Potency means the concentration at half of the fitted maximal effect.

COc1ccc(CCC(=O)NCc2ccco2)cc1 was read as SARS PLP yeast -8.5% and Sm TGR inh 56.2µM*.
For O=C(CSc1n[nH]c(-c2ccccc2)n1)N1CCN(c2ccccc2F)CC1 the results were Sm TGR inh 0.3%.
`Cc1ccc(CNC(=O)c2ccc3c(c2)N(Cc2cccc(C)c2)C(=O)CS3)cc1` gave Sm TGR inh -0.1%.
For CCOC(=O)c1cc(OC(=O)c2ccc(Cl)cc2)n(-c2ccccc2)n1 the results were Sm TGR inh 7.9%.
Screening CC(=O)N1CCOc2cc(S(=O)(=O)Nc3cccc(C(F)(F)F)c3)c(Cl)cc21 returned SARS PLP yeast -1.2% and Sm TGR inh 9.6%.
Screening COCCN1C(=S)N[C@@H](c2ccccc2)C(C(=O)OC)=C1C returned SARS PLP yeast 10.3% and Sm TGR inh 31.6µM*.
`Cc1ccc(O)c(CNc2cccc3cccnc23)c1` gave SARS PLP yeast -4.8% and Sm TGR inh -0.5%.
Screening COc1ccc(CC(=O)Nc2sc3c(c2C#N)CC(C)(C)NC3(C)C)cc1OC returned SARS PLP yeast -0.8% and Sm TGR inh 89.1µM*.
For O=C(NCc1ccco1)/C(=C/c1ccccc1)NC(=O)c1ccco1 the results were SARS PLP yeast 1.5% and Sm TGR inh 4.1%.
`Cc1cccc(NC(=O)CN2C(=O)CCn3nc(-c4cccn4C)cc32)c1C` gave Sm TGR inh -12.1%.
`O=C(N/N=C/C=C/c1ccco1)c1cccnc1` gave SARS PLP yeast -13.2% and Sm TGR inh 22.4µM*.
COc1cc2oc(=O)c(CC(=O)NCCc3ccccc3)c(C)c2cc1Cl was read as Sm TGR inh -0.7%.
Screening COC(=O)c1cc(S(=O)(=O)Nc2cccc(OC)c2)cn1C returned SARS PLP yeast 3.7% and Sm TGR inh -23.1%.
Cc1ccc(CNC(=O)CCCOc2cc(=O)n(C)c3ccccc23)o1 was read as SARS PLP yeast -2.2% and Sm TGR inh 12.6µM*.
Screening CN1C(=O)C(=Cc2ccc(N3CCCCCC3)o2)C(=O)N(C)C1=S returned SARS PLP yeast -0.7% and Sm TGR inh 35.5µM*.
`CCOC(=O)C1CCN(C2CC(=O)N(c3ccc(OCC)cc3)C2=O)CC1` (centres undefined) gave SARS PLP yeast -91.0% and Sm TGR inh 50.1µM*.
`O=C(O)CN1C(=O)/C(=C\C(Br)=C\c2ccccc2)SC1=S` gave SARS PLP yeast -0.2% and Sm TGR inh 20µM*.
Screening O=C(N/N=C/c1ccco1)c1ccncc1 returned SARS PLP yeast 3.4% and Sm TGR inh -1.1%.
For CSc1ccc(CNC(=O)CCc2c(C)nn(-c3ccc(N4CCCC4)nn3)c2C)cc1 the results were Sm TGR inh 4.5%.
For COc1ccc2[nH]c(C)c(C(=O)CN3CCOCC3)c2c1 the results were SARS PLP yeast 0.1% and Sm TGR inh 44.7µM*.
CCC(COC)Oc1cc(NCc2ccccc2)c2ncn(C(C)C)c2c1 (centres undefined) was read as SARS PLP yeast 0.0% and Sm TGR inh 28.2µM*.
Screening CCn1c(=O)cc(OCC(=O)NCc2ccc(C)o2)c2ccccc21 returned SARS PLP yeast 1.9% and Sm TGR inh 35.5µM*.
Screening O=C(NCCC1=CCCCC1)c1ccc2c(c1)N(Cc1cccc(Cl)c1)C(=O)c1ccccc1S2=O (centres undefined) returned Sm TGR inh 9.1%.
Screening C=CS(=O)(=O)c1sc(Cl)c(N2CCOCC2)c1[N+](=O)[O-] returned SARS PLP yeast -6.3% and Sm TGR inh 0.1µM*.
Screening Cc1c(/C=N\NC(=O)C2COc3ccccc3O2)c2ccccc2n1C (centres undefined) returned SARS PLP yeast -32.1% and Sm TGR inh -13.5%.
`Cc1cc(C)cc(NC(=O)CCS(=O)(=O)c2ccc3c(c2)oc(=O)n3C)c1` gave Sm TGR inh -22.4%.
For CCOc1c(Cl)cc(CNc2ccc(S(N)(=O)=O)cc2)cc1OC the results were SARS PLP yeast inconclusive and Sm TGR inh 2.8%.
CCOc1ccc(CNC(=O)C2Cc3ccccc3N2C(=O)CC)cc1OC (centres undefined) was read as Sm TGR inh 4.5%.
`NC(=O)Nn1c(CCC(=O)O)ccc1-c1ccc(Br)cc1` gave SARS PLP yeast 0.5% and Sm TGR inh 14.1µM*.
For CCn1c(=O)cc(OCC(=O)NCc2ccco2)c2ccccc21 the results were SARS PLP yeast -2.0% and Sm TGR inh inconclusive.
`CCc1ccc(NC(=O)Cn2c(=O)n(CCCC(=O)NCc3ccccc3OC)c(=O)c3ccccc32)cc1` gave Sm TGR inh -4.2%.
`CC(=O)Oc1ccc(N2C(=O)C3C4C=CC(CO)(O4)C3C2=O)cc1` (centres undefined) gave SARS PLP yeast -30.8% and Sm TGR inh 0.891µM*.

Screening results: PubChem BioAssay, National Center for Advancing Translational Sciences (NCATS)
